Where “and” joins values, the source holds several entries; their conditions need not be identical. Equal entries are not always repeated.
Columns and labels:
Assay type in all cases: functional
[1] = tested on: Plasmodium falciparum; test: GSK_TCMDC: Inhibition of Plasmodium falciparum 3D7 in whole red blood cells, using parasite LDH activity as an index of growth. Test compounds present at 2uM
[2] = tested on: Plasmodium falciparum; test: GSK_TCMDC: Inhibition of Plasmodium falciparum Dd2 in whole red blood cells, using parasite LDH activity as an index of growth. Test compounds present at 2uM
[3] = tested on: HepG2; test: GSK_TCMDC: Percent inhibition of human HepG2 cell line. Test compounds present at 10uM.

Compound | Inhibition [1] | Inhibition [2] | Inhibition [3]
Cl.Fc1ccc2[nH]cc(CCN3CCC(CNCc4ccccc4)CC3)c2c1 | 100% | 94% | 67%
CNCCN(C)C(=O)Oc1c(Cl)c(C)nc(C)c1-c1ccc(Oc2ccc(OC(F)(F)F)cc2)cc1.Cl | 97% | 96% | 0%
Oc1ccc(CN2CCN(CCOC(c3ccccc3)c3ccc(Cl)cc3)CC2)cc1Cl (configuration not stated) | 98% | 97% | 11%
CN1CC=C(c2c[nH]c3ccc(Oc4ccccc4)cc23)CC1.O=C(O)C(=O)O | 98% | 98% | 40%
Cc1c(C)c2c(c(C)c1O)CC[C@@](C)(C(=O)N1CCC(CN3CCC(c4c[nH]c5ccccc45)CC3)CC1)O2 | 98% | 90% | 21%
COC(=O)c1ccc(CC(C)NCC(O)c2cccc(C(F)(F)F)c2)c(Cl)c1 (configuration not stated) | 99% | 98% | 0%
FC(F)(F)c1ccc(NC(=S)N2CCC(CN3CCC(c4c[nH]c5ccccc45)CC3)CC2)cc1 | 100% | 45% | 35%
CC[C@H]1CN2CC[C@H]1C[C@H]2[C@H](O)c1cc(N2CCCC(C(=O)N(CC)CC)C2)nc2ccc(OC)cc12 (some centres not stated) | 100% | 99% | 0%
C=CCOc1ccccc1CNCC(O)c1cccc(C(F)(F)F)c1 (configuration not stated) | 99% | 98% | 10%
C=Cc1cc(OC)c2c(c1)c(=O)oc1c2cc(OC)c2c(O)ccc([C@H]3O[C@H]([C@H](C)O)[C@H](O)[C@H]3O)c21 | 95% | 41% | 33%
O=C(Nc1ccc(CN2CCC(c3c[nH]c4ccc(O)cc34)CC2)cc1)c1ccc(-c2ccccc2)cc1 | 100% | 100% | 33%
CCOc1ccc(CN(CCc2ccc3c(c2)OCO3)Cc2cc(OC)ccc2O)cc1.O=C(O)C(=O)O | 96% | 88% | 3%
S=C(NCCc1ccc(Cl)cc1)N1CCC(CN2CCC(c3c[nH]c4ccccc34)CC2)CC1 | 90% | 7% | 31%
Cc1ccc(CC(C)NC[C@H](O)c2cccc(Cl)c2)cc1.Cl (some centres not stated) | 96% | 47% | 15%
CC(C)CNCc1cccc(-c2cccc(CN(C(=O)NC3CCCCC3)C3CCN(Cc4ccccc4)CC3)c2)c1.O=C(O)C(F)(F)F | 97% | 87% | 32%
COC(=O)c1ccc(C[C@@H](C)NC[C@H](O)c2cccc(C(F)(F)F)c2)cc1.Cl | 97% | 93% | 1%
CC(Cc1ccc(OC2CCCCC2)cc1)NCC(O)c1cccc(Cl)c1.Cl (configuration not stated) | 99% | 99% | 66%
CCCN(CCC)CCOC(=O)C(OCC)(c1ccccc1)c1ccccc1 | 97% | 0% | 0%
CC1(C)CCCN(C(=O)Cc2ccc3c(c2)CCCC3)C1CN1CC=CC1.Cl (configuration not stated) | 98% | 1% | 0%
CCOc1ccc(-c2nc3cc(-c4nc5cc(N6CCN(C)CC6)ccc5[nH]4)ccc3[nH]2)cc1.Cl.O | 100% | 99% | 16%
FC(F)(F)c1ccc(NC(=S)NC2CCC(CN3CCC(c4c[nH]c5ccccc45)CC3)CC2)cc1 (configuration not stated) | 100% | 100% and 99% | 65% and 92%
CC(Cc1ccc(OCCCCOc2ccccc2)cc1)NCCc1ccccc1Cl (configuration not stated) | 97% | 58% | 100%
CCCC(=O)c1c(O)c2ccccc2oc1=O | 93% | 1% | 11%
COC(C(=O)OCCC1CCCN1C)(c1ccccc1)c1ccccc1 (configuration not stated) | 98% | 9% | 6%
COC(=O)c1ccc(CC(C)NCC(O)c2cccc(C(F)(F)F)c2)c(OC)c1 (configuration not stated) | 100% | 98% | 5%
Oc1cccc(C2CCCN(Cc3cccc4cc[nH]c34)C2)c1 (configuration not stated) | 100% | 82% | 16%
CCCCCCC(CC)c1cc(O)c2c(c1)OC(C)(C)c1ccncc1-2.Cl (configuration not stated) | 94% | 52% | 0%
O=C(NC1CCC(CN2CCC(c3c[nH]c4ccccc34)CC2)CC1)c1cc(-c2ccccc2Cl)oc1C(F)(F)F (configuration not stated) | 99% | 7% | 24%
CCCCCC(C)C(C)c1cc(O)c2c3c(c(=O)oc2c1)CN(Cc1ccccc1)CC3.Cl (configuration not stated) | 99% | 47% | 4%

From ChEMBL document CHEMBL1157539, “Thousands of chemical starting points for antimalarial lead identification” (Nature, 2010)
